Structures are written as SMILES. “And” between values parts separate entries of the source, which are not always exact repeats. Identical values can stand only once. About 83,000 compounds went through this panel and 20% of them were active in at least one assay; those are over-represented in the sample as a whole.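 Interpretation: 100, growth as untreated; towards 0, rising growth inhibition; 0, no net growth; 0 to -100, cell death. Compounds scoring below 10 were considered active.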 Unmarked numbers belong to inactive results. The source made the active and inactive calls.

The text below walks through data of PubChem BioAssay (NCI).

Some test systems named below: NCI-H23 lung; NCI-H226 lung; NCI-H322M lung; HOP-62 NSCLC; NCI-H460 lung; HOP-92 NSCLC; NCI-H522 lung; A549/ATCC NSCLC; 786-0 renal; COLO 205 colon.
Common to all, as to test: NCI-60 one-dose screen, 48 h (100 = growth as untreated, 0 = no growth, -100 = all killed)
Holding throughout (settings): 10 µM unless noted

With `CC(C)(C)c1ccc(OCc2nc3ccccc3n2-c2cccc(N)c2)cc1`, the growth in the test with NCI-H23 lung is 50.1% and 100%; in the test on NCI-H226 lung, 61.1% and 103%; in the test with NCI-H322M lung, 94.8% and 104%; in the test with HOP-62 NSCLC it was 88.6% and 102%; with NCI-H460 lung, 78.2% and 109%; in the test with HOP-92 NSCLC it was 41.6% and 106%. Further, the growth in the test with NCI-H522 lung is 74.5% and 103%; in the test on A549/ATCC NSCLC it was 66.6% and 107%; in the test with 786-0 renal it was 80.9% and 102%; with COLO 205 colon, 77.6% and 114%.
Consider `S=C(NCCc1ccccc1)Nc1ccc(OCc2nc3ccc(Cl)cc3[nH]2)cc1`, for which the growth in the test with NCI-H23 lung is 28.6%; in the test with NCI-H226 lung it was 67.1%; with NCI-H322M lung it was 57.5%; with HOP-62 NSCLC, 49.7%; with NCI-H460 lung it was 10.8%; with HOP-92 NSCLC it was 14.4%. In addition, the growth in the test with NCI-H522 lung is -26.8% (active); in the test with A549/ATCC NSCLC, 51.2%; in the test on 786-0 renal it was 29%; in the test on COLO 205 colon, 43.6%.
In the case of `N#C/C(=C/c1ccc([N+](=O)[O-])cc1)c1nnc(NC(=O)c2ccc(-n3c(=O)[nH]c4ccccc4c3=O)cc2)s1`, the growth in the test with NCI-H23 lung was 91.9%; with NCI-H226 lung it was 87.8%; in the test with NCI-H322M lung, 97.5%; in the test on HOP-62 NSCLC, 85.6%; with NCI-H460 lung it was 79.2%; in the test on HOP-92 NSCLC it was 101%. Also, the growth in the test with NCI-H522 lung was 108%; with A549/ATCC NSCLC, 102%; in the test on 786-0 renal, 104%; with COLO 205 colon, 122%.
For `CC(=O)c1ccc2c(N)c(C(=O)Nc3ccc(C(F)(F)F)cc3)sc2n1`, the growth was 41.7% with NCI-H23 lung; 59.1% in the test with NCI-H226 lung; 83.2% in the test on NCI-H322M lung; 58.6% in the test with HOP-62 NSCLC; 72.8% with NCI-H460 lung; 67.1% in the test on HOP-92 NSCLC. Also, the growth in the test with NCI-H522 lung is 59.8%; in the test with A549/ATCC NSCLC, 78.5%; in the test on 786-0 renal, 78.1%; in the test with COLO 205 colon it was 83.4%.
As to `CS(=O)(=O)Nc1cc(-c2ccc3ncnc(Nc4ccc(OCc5cccnc5)c(Cl)c4)c3c2)cnc1Cl`, the growth was -26.9% (active) in the test on NCI-H23 lung; 23.8% with NCI-H226 lung; -2.48% (active) in the test with NCI-H322M lung; 24.3% in the test with HOP-62 NSCLC; 35.2% in the test on NCI-H460 lung; -27.9% (active) with HOP-92 NSCLC. In addition, the growth in the test on NCI-H522 lung is -4.01% (active); with A549/ATCC NSCLC it was 45.6%; with 786-0 renal it was 2.08% (active); in the test with COLO 205 colon, -73.5% (active).
Turning to `COc1cc(/C=C/C(=O)c2cnn(-c3cc(=O)[nH]c4ccc(Br)cc34)c2C)cc(OC)c1OC`, the growth in the test on NCI-H23 lung was -63.4% (active); with NCI-H226 lung it was -28% (active); in the test with NCI-H322M lung, 4.7% (active); in the test on HOP-62 NSCLC, -9.41% (active); with NCI-H460 lung it was -60.4% (active); in the test with HOP-92 NSCLC it was 25.7%. Also, the growth with NCI-H522 lung was -89.1% (active); in the test on A549/ATCC NSCLC, 8.86% (active); in the test on 786-0 renal it was -73% (active); with COLO 205 colon it was -80.7% (active).
With `Cc1ccc(C(=O)Nc2cc(-n3ccnc3C)cc(C(F)(F)F)c2)cc1C#Cc1cnc2cccnn12`, the growth with NCI-H23 lung was -26.1% (active); in the test on NCI-H226 lung it was -33.1% (active); in the test on NCI-H322M lung, 21%; in the test on HOP-62 NSCLC, -7.58% (active); in the test with NCI-H460 lung it was 5.86% (active); in the test with HOP-92 NSCLC it was -31.5% (active). For the same compound, the growth in the test on NCI-H522 lung was -29.1% (active); in the test with A549/ATCC NSCLC, 11.3%; in the test with 786-0 renal, 6.68% (active); with COLO 205 colon, -19.9% (active).
`COc1ccccc1NC(=O)N/N=C/c1c[nH]c2ccccc12`: the growth in the test with NCI-H23 lung is 0.507% (active); in the test on NCI-H226 lung, 19%; in the test with NCI-H322M lung it was 49.4%; in the test with HOP-62 NSCLC it was 47.6%; with NCI-H460 lung, 14.1%; in the test with HOP-92 NSCLC it was 47.7%. Also, the growth in the test on NCI-H522 lung was -37.1% (active); with A549/ATCC NSCLC it was 30.5%; in the test with 786-0 renal, 14.9%; in the test on COLO 205 colon, 4.3% (active).
Turning to `COc1cccc(/C=C/c2nc3ccccc3c(=O)n2CC(=O)Nc2ccccc2)c1`, the growth in the test with NCI-H23 lung is 59.2%; in the test on NCI-H226 lung, 13.9%; in the test on NCI-H322M lung, 72.3%; in the test with HOP-62 NSCLC, 4.65% (active); in the test with NCI-H460 lung, 51.4%; in the test with HOP-92 NSCLC, 19.5%. The growth was 53.3% with NCI-H522 lung, 16.9% in the test on A549/ATCC NSCLC, -8.65% (active) with 786-0 renal and 75.5% with COLO 205 colon.
For `O=C1NC(=S)/C(=C/c2cn(-c3ccccc3)nc2-c2ccccc2)S1`, the growth in the test on NCI-H23 lung was 12.5%; in the test on NCI-H226 lung, 34.1%; in the test with NCI-H322M lung, 31.7%; with HOP-62 NSCLC, 72.6%; in the test on NCI-H460 lung, 9.19% (active); in the test on HOP-92 NSCLC, 13.7%. The growth was -9.92% (active) in the test with NCI-H522 lung, 17.7% with A549/ATCC NSCLC, 20.8% in the test with 786-0 renal and 33.2% with COLO 205 colon.
Take `COc1ccc(C(=O)c2c(N)c(C#N)cn2-c2ccc([N+](=O)[O-])cc2)cc1`: the growth was 103% in the test on NCI-H23 lung; 102% with NCI-H226 lung; 100% in the test with NCI-H322M lung; 83.4% in the test on HOP-62 NSCLC; 108% in the test on NCI-H460 lung; 102% in the test with HOP-92 NSCLC. Moreover, the growth with NCI-H522 lung is 85.1%; with A549/ATCC NSCLC, 103%; in the test on 786-0 renal it was 109%; in the test on COLO 205 colon, 105%.
Take `O=C(CSc1nnc(-c2ccc(-c3nc4ccc(Cl)cc4[nH]3)cc2)o1)Nc1ccc(Cl)cc1`: the growth was -11.9% (active) in the test with NCI-H23 lung; -38.2% (active) in the test on NCI-H226 lung; 32.9% in the test with NCI-H322M lung; -13.6% (active) in the test with HOP-62 NSCLC; -75.8% (active) in the test with NCI-H460 lung; 14.7% in the test with HOP-92 NSCLC. The growth with NCI-H522 lung was -1.21% (active); in the test on A549/ATCC NSCLC, -36.2% (active); in the test on 786-0 renal, -39.5% (active); with COLO 205 colon, 45.3%.
`CN1CCN(C(=O)CCN(C(=O)Oc2cc3c(c4ccccc24)[C@H](CCl)CN3C(=O)c2cc3cc(OCCCN4CCC4)ccc3[nH]2)[C@H]2CCSSC2)CC1`: the growth in the test with NCI-H23 lung is -73.3% (active); in the test on NCI-H226 lung, -17.9% (active); with NCI-H322M lung, -48% (active); in the test on HOP-62 NSCLC it was -77.4% (active); in the test on NCI-H460 lung, 2.93% (active); in the test with HOP-92 NSCLC it was -32.1% (active). In addition, the growth is -74.4% (active) in the test on NCI-H522 lung, -61.5% (active) in the test with A549/ATCC NSCLC, -90.8% (active) in the test on 786-0 renal and -80% (active) in the test with COLO 205 colon.
